Many of the other results were omitted from the sample, so hits are more common in it than they were.
CBX7 inh: blocks human CBX7 binding to H3K27me3 peptide; AlphaScreen His6-CBX7 / biotin-H3K27me3 peptide binding; hits give low values; O95931; hit rate 1.1% among 66,000; AID 1224903; normalised signal (fraction of DMSO) (test concentration not listed); in the data active means normalised signal below about 0.5
Target sequence (O95931 whole entry, looked up): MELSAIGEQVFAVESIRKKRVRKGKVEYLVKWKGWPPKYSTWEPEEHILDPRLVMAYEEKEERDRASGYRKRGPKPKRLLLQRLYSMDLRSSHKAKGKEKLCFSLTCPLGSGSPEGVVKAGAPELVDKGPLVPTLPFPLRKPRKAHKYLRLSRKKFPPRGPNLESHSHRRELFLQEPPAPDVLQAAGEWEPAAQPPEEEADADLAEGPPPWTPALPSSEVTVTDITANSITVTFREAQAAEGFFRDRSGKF
Of the large screens only hits and unclear results are named; the others gave an inactive call; ! = not active in a repeat.

Cc1ccc(CNC(=O)CCN2C(=O)COc3ccccc32)cc1	none
CC1CCCCN1CCNC(=O)Cn1nc(Cc2cccnc2)c2ccccc2c1=O (stereo unspecified)	none
COc1ccc(-n2cnc3cc(NCc4cccc5ccccc45)ccc32)cc1	CBX7 inh 0.31
COc1ccc(C2=NOC(C(=O)NCc3ccccc3)C2)cc1OC (stereo unspecified)	none
O=C(c1cn(-c2ccc(Cl)cc2)c(=O)c2ccccc12)N1CCC2(CC1)OCCO2	none
O=C(NCc1ccccc1Cl)C1CCCN(S(=O)(=O)c2cccs2)C1 (stereo unspecified)	none
COc1cccc(NC(=O)CN(c2ccc(C(C)C)cc2)S(=O)(=O)c2c(C)n[nH]c2C)c1	none
COc1cc(OC)cc(-c2nc(-c3ccccc3)c(-c3ccc(F)cc3)[nH]2)c1	none
C=C(C)Cn1c(CCNC(=O)c2ccccc2)nc2ccccc21	none
COc1ccc(Nc2ncc(C(=O)N3CCCCCC3)c3ccccc23)cc1	none
CCCCN(CCCC)S(=O)(=O)c1ccc(C(=O)Nc2nnc(-c3ccc(Cl)s3)o2)cc1	none
Cc1ccc2c(c1)N(CCCC(=O)NCc1ccccn1)C(=O)CO2	none
CCOc1ccc2nc(N3CCCC(C(=O)NCCCN4CCN(CC)CC4)C3)sc2c1 (stereo unspecified)	CBX7 inh 0.44
CCOC(=O)c1ccc(NC(=O)c2c(-c3ccccc3Cl)noc2C)cc1	none
CNS(=O)(=O)c1cc(-c2nnc(Nc3ccc(OCC(N)=O)cc3)c3ccccc23)ccc1C	none
Cc1ccc2cc(CCNC(=O)c3ccc(Cl)cc3)c(=O)[nH]c2c1	none
COc1ccc(-c2cc(-c3c(O)c(OC)c4occc4c3OC)[nH]n2)cc1OC	CBX7 inh 0.45
Cc1ccc(-c2noc(CCC(=O)Nc3ccc(C)cc3Br)n2)cc1	none
Cc1ccc(-n2cc(C(=O)Nc3ccc(F)c(Cl)c3)c3ccccc3c2=O)cc1C	none
Cc1ccc2c(c1)C(c1ccc(F)cc1)N(C(=O)COc1ccc(Cl)cc1)CC(=O)N2 (stereo unspecified)	none
COc1ccc(S(=O)(=O)Nc2cccc(-c3cn4ccccc4n3)c2)cc1	none
Cc1nn(C)c(C)c1S(=O)(=O)N(CC(=O)NCCC(C)C)c1ccc(C(C)C)cc1	none
Cc1ccccc1NC(=O)C1c2ccccc2C(=O)N2CCc3ccccc3C12 (stereo unspecified)	none
CCOc1ccccc1CNC(=O)CCCc1cn(C)c2ccccc12	CBX7 inh 0.38
COc1cccc(C(=O)N(Cc2ccc(OC)c(OC)c2)C2CCS(=O)(=O)C2)c1 (stereo unspecified)	none
CCOC(=O)C1CCCN(C(=O)Cn2ncc3c2-c2ccccc2OC3)C1 (stereo unspecified)	none
CCc1ccc(NC(=O)CSc2nccn2-c2cccc(Cl)c2)cc1	CBX7 inh 0.43
COC(=O)c1c[nH]n2c(=O)c(Cc3ccc(C)cc3)c(C)nc12	none
COc1ccc(CCNC(=O)c2cnc3sccn3c2=O)cc1OC	none
COc1ccc(S(=O)(=O)NCCc2c(C)[nH]c3ccc(C)cc23)cc1OC	none
CCCn1cnc2cc(NCc3ccc(OC)c(OC)c3)ccc21	none
Cc1ccc(-c2nnc(Nc3ccc(OCC(N)=O)cc3)c3ccccc23)cc1	none
COc1ccc(C(=O)NCCc2c(C)[nH]c3ccc(OCc4ccccc4)cc23)cc1OC	none
Cc1ccc2nc(-c3ccncc3)c(NC3CCCC3)n2c1	none
CCCCNC(=O)CN1CCCN(Cc2ccc(F)cc2Cl)C1=O	none
CCN(CCCNC(=O)CN1C(=O)CSc2ccccc21)c1cccc(C)c1	none
CCN1CCCc2cc(CN(CCN3CCOCC3)C(=O)Nc3ccc(C)c(C)c3)ccc21	CBX7 inh 0.22
COc1ccc(CCNC(=O)C2CCN(S(=O)(=O)c3cccc4cccnc34)CC2)cc1OC	none
Brc1ccc(NCc2nc3ccccc3n2CCOc2ccccc2)cc1	none
CCc1ccc(NC(=O)C2CCCN(S(=O)(=O)c3c(C)noc3C)C2)cc1 (stereo unspecified)	none
O=C(Nc1ccc(Br)cc1)c1nc[nH]c1C(=O)O	CBX7 inh 0
COc1ccc(CN2C(=O)c3cccnc3C2Nc2ccc(OC)cc2)cc1 (stereo unspecified)	CBX7 inh 0.017
Cc1ccc2c(c1)c(C)nn2Cc1ccc(F)cc1	none
C=CCNC(=O)Cc1c(C)n(C(=O)c2ccc(Cl)cc2)c2ccc(OC)cc12	none
Cc1[nH]c2ccc(OCc3ccccc3)cc2c1CCNC(=O)c1ccnn1C	CBX7 inh 0.484
Cc1n[nH]c(C)c1CCCCCOc1ccccc1F	none
O=C(CCN1C(=O)COc2ccccc21)NCc1ccccc1Cl	none
CCc1cccc(NC(=O)CCc2c(C)nc3cc(-c4ccc(Cl)cc4)nn3c2C)c1	none
CCOC(=O)c1cnc2ccc(OCC)cc2c1N1CCN(Cc2ccccc2)CC1	CBX7 inh 0.5
COC(=O)c1c[nH]n2c(NC3CCCCCC3)c(-c3ccc(C)cc3)nc12	CBX7 inh 0.43
CCOC(=O)c1cnc2ccc(OCC)cc2c1N1CCN(c2ccccn2)CC1	none
CCCn1cnc2cc(NCc3ccc(Br)cc3)ccc21	CBX7 inh 0.326
COc1ccc(-c2nc(CN3CCC(C(=O)NCC(OC)OC)CC3)c(C)o2)cc1	none
CC(C)CCNC(=O)CCNS(=O)(=O)c1ccc2c(c1)CCC(=O)N2	none
CCC1CCCCN1S(=O)(=O)c1ccc(NC(=O)c2oc3ccccc3c2C)cc1 (stereo unspecified)	none
O=C1CN(C(=O)c2ccccc2C(F)(F)F)C(c2ccc(F)cc2)c2cc(Br)ccc2N1 (stereo unspecified)	none
CCCCN(CC)CCCNC(=O)c1cc(Nc2ccc(OC)cc2OC)nc2ccccc12	none
CN(c1ccccc1)S(=O)(=O)c1ccc(C(=O)Nc2nnc(-c3ccc(Cl)s3)o2)cc1	CBX7 inh 0.39
CC1(C)CC(=O)c2cc(OCC(=O)NCc3ccc4c(c3)OCO4)ccc2O1	none
COc1ccc(CCNC(=O)c2cc3c(s2)CSC3)cc1OC	none
COc1ccc(-c2nnc(NC(=O)c3ccc(S(=O)(=O)N(C)C)cc3)o2)cc1	CBX7 inh 0.0365
CCn1c(C(=O)N2CCC(C(=O)N3CCCC3)CC2)cc2sccc21	none
Cc1cccc(C)c1NC(=O)CSc1nnnn1-c1ccc(C(N)=O)cc1	none
CCOC(=O)c1cnc2c(C)cccc2c1Nc1ccc(N(CC)CC)cc1	CBX7 inh 0.12
CCC(CC)C(=O)N1CC(=O)Nc2ccc(Cl)cc2C1c1ccccc1 (stereo unspecified)	none
CC(=O)Nc1ccc(N2C(=O)CC(NCCN3CCOCC3)C2=O)cc1 (stereo unspecified)	none
O=C1CC(NCCN2CCOCC2)C(=O)N1c1ccc(Br)cc1 (stereo unspecified)	CBX7 inh 0.46
COc1cc(C)c(S(=O)(=O)NCCc2c(C)[nH]c3ccc(F)cc23)cc1C	none
Cc1c(-c2ccccc2)nc2sc3c(c2c1N)CCCC3	CBX7 inh 0.474
Cc1[nH]c2ccc(OCc3ccccc3)cc2c1CCNC(=O)c1cccc(Br)c1	none
Cc1ccc(NC2c3ncccc3C(=O)N2Cc2ccc(F)cc2)cc1C (stereo unspecified)	none
CCCCN(C)S(=O)(=O)c1ccc(C(=O)Nc2nnc(-c3ccccc3Cl)o2)cc1	none
COc1cccc(CNc2sc3c(c2C(=O)Nc2cc(OC)ccc2OC)CCCC3)c1	none
CC1CCN(c2nc3ccc(C(=O)NCCC4=CCCCC4)cc3s2)CC1	none
CCOC(=O)c1cnc2ccc(OCC)cc2c1N1CCN(C)CC1	none
COc1ccc(NCC(O)Cn2c3ccccc3c3ccccc32)cc1 (stereo unspecified)	CBX7 inh 0.45
COc1ccccc1-c1nnc(NC(=O)c2ccc(S(=O)(=O)N(C)C)cc2)o1	CBX7 inh 0.036
CC(C)N(Cc1ccccc1)S(=O)(=O)c1ccc(C(=O)Nc2nnc(-c3cccs3)o2)cc1	none
CCCCN(C)CCCNC(=O)c1cc(Nc2ccc(OC)c(OC)c2)nc2ccccc12	none
Cc1cccc(C)c1Nc1c(-c2ccsc2)nc2ccc(Br)cn12	none
